In the library only some 12% were active in any assay of this set; here they are far more common.
JMJD2A Tudor inh: inhibitors of human JMJD2A Tudor domain; O75164; AlphaScreen JMJD2A-Tudor / H3K4me3 peptide binding; Potency, µM (highest dose often 114 µM), actives largely listed as inhibitors; hit rate 4.4% among 390,000; note: nearly all actives have a fitted effect of over 50% in size
Target sequence (O75164 whole entry, looked up, the tested form may be a part): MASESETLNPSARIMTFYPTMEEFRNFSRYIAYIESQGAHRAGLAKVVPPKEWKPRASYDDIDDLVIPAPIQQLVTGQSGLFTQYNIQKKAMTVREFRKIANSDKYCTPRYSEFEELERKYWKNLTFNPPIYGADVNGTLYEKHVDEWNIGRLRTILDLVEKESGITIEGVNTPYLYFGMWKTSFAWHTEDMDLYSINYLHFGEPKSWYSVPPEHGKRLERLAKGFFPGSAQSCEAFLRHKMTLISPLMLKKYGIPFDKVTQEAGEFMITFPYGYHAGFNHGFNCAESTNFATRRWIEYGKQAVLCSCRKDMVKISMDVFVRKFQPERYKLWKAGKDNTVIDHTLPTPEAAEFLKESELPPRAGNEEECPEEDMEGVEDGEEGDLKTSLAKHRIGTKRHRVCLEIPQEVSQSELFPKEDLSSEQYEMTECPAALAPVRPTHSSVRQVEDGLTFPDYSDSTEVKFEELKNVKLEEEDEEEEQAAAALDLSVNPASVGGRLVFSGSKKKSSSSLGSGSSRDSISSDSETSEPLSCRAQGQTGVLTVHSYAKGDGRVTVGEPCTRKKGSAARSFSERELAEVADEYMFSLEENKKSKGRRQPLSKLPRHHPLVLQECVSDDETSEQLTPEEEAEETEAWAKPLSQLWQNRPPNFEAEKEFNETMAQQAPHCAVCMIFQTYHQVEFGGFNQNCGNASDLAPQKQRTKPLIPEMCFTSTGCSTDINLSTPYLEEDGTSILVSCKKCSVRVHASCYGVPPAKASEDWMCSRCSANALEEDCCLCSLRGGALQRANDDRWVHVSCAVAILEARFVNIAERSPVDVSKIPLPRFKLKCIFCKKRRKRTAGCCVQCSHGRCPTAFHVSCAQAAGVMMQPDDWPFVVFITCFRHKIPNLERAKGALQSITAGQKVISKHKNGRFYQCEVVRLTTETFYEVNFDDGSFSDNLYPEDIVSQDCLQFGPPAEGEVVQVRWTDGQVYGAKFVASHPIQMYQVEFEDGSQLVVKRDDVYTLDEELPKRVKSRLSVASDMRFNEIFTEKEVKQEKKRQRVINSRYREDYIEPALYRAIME
HP1b binding inh: inhibitors of HP1-beta chromodomain binding to methylated histone tails. P83916. AlphaScreen HP1-beta / biotin-H3K9me3 peptide binding. Potency, µM (doses to about 114 µM), most hits filed as inhibitors. hit rate 0.56% among 390,000; note: nearly all actives have a fitted effect of over 70% in size
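Compound inhibition of the preformed complex between 50 nM HP1-beta and 50 nM biotinylated H3K9me3 peptide was read by AlphaScreen. Buffer was PBS pH 7.4 with 0.01% Tween-20. Incubations ran 30 min at room temperature, with 10 ug/mL donor/acceptor beads.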
BAZ2B block: blocks human BAZ2B | AlphaScreen BAZ2B-H3K14Ac peptide displacement | Potency, µM (top dose mostly 114 µM), most hits filed as inhibitors | hit rate 4.4% among 360,000 | AID 504333; note: nearly all actives have a fitted effect of over 60% in size
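AlphaScreen luminescence quantifies BAZ2B engagement of H3K14Ac peptide; the protein and biotinylated peptide are both at 50 nM final, buffer PBS pH 7.4 with 0.01% Tween-20, all steps at room temperature.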
PI5P4K alpha inh: inhibitors of human PI5P4K alpha; P48426; PI5P4Kalpha enzyme, ADP-Glo luminescence, 60 min; stronger effect = lower value; max response, %; hit rate 1.2% among 330,000; AID 652105; active = max response of -50% or lower; inconclusive = between -30% and -50%; inactive = -30% or higher; note: value at the top dose of about 77 µM
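PI5P4Kalpha ADP-Glo assay; 5 microM ATP final; 60 min RT reaction; HEPES pH 7.4/EGTA/CHAPS, 5% DMSO; controls lacking substrate or enzyme; luminescent end-point.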
G9a block: G9a (human) methyltransferase inhibition; Q96KQ7; G9a H3K9 monomethylation, AlphaScreen, 2 h; Potency, µM (top dose mostly 102 µM), actives largely listed as inhibitors; hit rate 8.8% among 350,000; note: nearly all actives have a fitted effect of over 75% in size
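AlphaScreen detection with an anti-monomethyl H3K9 antibody quantified product after a 2 h room-temperature reaction containing 500 nM biotinylated H3K9 peptide, 20 µM SAM and 20 nM enzyme, which had been preincubated 15 min with compound.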
PLK1 PBD inh: inhibitors of human PLK1 polo-box domain binding; AID 720504; Plk1 PBD binding of FITC phosphopeptide, fluorescence polarization; Potency, µM, most hits filed as inhibitors; hit rate 2.8% among 360,000; P53350; note: series mostly up to about 57 µM; nearly all actives have a fitted effect of over 65% in size
Of the large screens only hits and unclear results are named; the others gave an inactive call. Unless noted, calls come from the whole dose curve; as a rule, active = well fitted curve in the direction sought with a large enough effect; inconclusive = small, poorly fitted or top-dose-only effect, or another doubt; inactive = no such curve, though single readings can be large; an effect the other way counts as inactive or inconclusive.

CCOC(=O)c1cnc2c(C)cc(C)cc2c1Nc1ccc(OCc2ccccc2)cc1	none (no result: PI5P4K alpha inh, PLK1 PBD inh)
CCOC(=O)c1c(-c2ccc(C)o2)csc1NC(=S)NC(=O)c1ccc(F)cc1	none
COc1ccc(C2CC(c3ccccc3)=NN2c2ccc(N)cc2)cc1 (stereo not drawn)	JMJD2A Tudor inh inconclusive, HP1b binding inh inconclusive, BAZ2B block 39.8µM, G9a block 44.7µM
Cc1ccccc1-c1n[nH]c(=S)o1	JMJD2A Tudor inh inconclusive, G9a block 13µM
CCc1c(C)sc(NC(=O)c2cnn3cccnc23)c1C#N	G9a block inconclusive, PLK1 PBD inh inconclusive (no result: PI5P4K alpha inh)
CCOC(=O)C1=C(c2ccccc2)OC(N)=C(C#N)C1c1ccco1 (stereo not drawn)	G9a block 45µM (no result: PI5P4K alpha inh)
CCOC(=O)c1c(-c2ccccc2)csc1NC(=O)c1cc(-c2ccc(C)c(F)c2)on1	none (no result: PI5P4K alpha inh, PLK1 PBD inh)
COCCNC(=O)/C(C#N)=C/c1cc(C(C)C)c(OC)cc1C	none
Cc1ccc2nc(COc3cccc(NC(=O)COc4ccccc4F)c3)cc(=O)n2c1	none (no result: PI5P4K alpha inh, PLK1 PBD inh)
CC(=O)c1ccsc1B(O)O	none (no result: BAZ2B block, PI5P4K alpha inh, G9a block, PLK1 PBD inh)
Cc1cc(C)cc(-n2c(C)nc3cc(C(=O)NCc4ccccc4Cl)ccc32)c1	none (no result: PI5P4K alpha inh, PLK1 PBD inh)
COc1cccc(C2=CC(c3cccc(OC)c3OC(F)F)n3nnnc3N2)c1 (stereo not drawn)	none
Cc1ccc(-c2noc(-c3cccnc3N(C)Cc3ccc(Cl)cc3)n2)cc1	G9a block inconclusive (no result: PI5P4K alpha inh, PLK1 PBD inh)
CC1CCCCN1S(=O)(=O)c1cccc2cccnc12 (stereo not drawn)	G9a block 32µM
N#Cc1c(NC(=O)c2ccncc2)sc2c1CCC2	JMJD2A Tudor inh 63.1µM, BAZ2B block 50.1µM, G9a block 11.2µM, PLK1 PBD inh inconclusive (no result: PI5P4K alpha inh)
O=C(Nc1ccccc1C(=O)OCc1cc(=O)n2nc(C3CC3)sc2n1)c1cccc(Cl)c1	none (no result: PI5P4K alpha inh, PLK1 PBD inh)
COc1ccc2nc(C)cc(Nc3ccc(Cl)c(Cl)c3)c2c1	none (no result: PI5P4K alpha inh, PLK1 PBD inh)
O=C(O)/C(=C\C(=O)c1ccccc1)Nc1ccccc1	BAZ2B block 79.4µM, G9a block 20µM (no result: JMJD2A Tudor inh, HP1b binding inh, PI5P4K alpha inh, PLK1 PBD inh)
Cc1ccccc1C(OCCN(C(C)C)C(C)C)c1ccccc1 (stereo not drawn)	JMJD2A Tudor inh 0.891µM, HP1b binding inh inconclusive, BAZ2B block inconclusive, G9a block 28.2µM
O=C(CSc1cn(CC(=O)N2CCCCC2)c2ccccc12)NCC1CCCO1 (stereo not drawn)	JMJD2A Tudor inh 50.1µM, PLK1 PBD inh 26.7µM
CCCNC(=O)C1(C)CCCN(CC(=O)c2ccccc2OC)C1 (stereo not drawn)	none (no result: JMJD2A Tudor inh, HP1b binding inh, BAZ2B block, G9a block)
CCOc1ccc(-n2c(=S)sc3c(=O)n(-c4ccc(F)cc4)c(SCC(=O)O)nc32)cc1	none
Cc1ccc(OCC(=O)N/N=C\c2ccc(C)o2)c(C)c1	none
N#Cc1nc(COc2ccccc2Cl)oc1N1CCCC1	JMJD2A Tudor inh inconclusive, HP1b binding inh inconclusive, BAZ2B block 13µM, G9a block 7.9µM
CCn1nc(-c2ccccc2)c(-c2ccccc2)c(C(=O)Nc2ccccc2C(N)=O)c1=O	none (no result: PI5P4K alpha inh, PLK1 PBD inh)
NNC(=O)c1cc(O)c(O)c(O)c1	JMJD2A Tudor inh 1.78µM, HP1b binding inh 44.7µM, BAZ2B block 17.8µM, G9a block 8.91µM, PLK1 PBD inh inconclusive
COc1ccc(N2CCN(C(=O)C3(S(=O)(=O)c4ccc(C)cc4)CC3)CC2)cc1	G9a block 71µM
O=C1NN(c2ccc(Cl)cc2)C(=O)/C1=C\c1ccc(-c2cccc(C(=O)O)c2)o1	JMJD2A Tudor inh 35.5µM, HP1b binding inh 44.7µM, BAZ2B block 56.2µM, PI5P4K alpha inh -69.2, G9a block 15.8µM, PLK1 PBD inh 23.8µM
C#CCOCCOCCOCCNc1nc(N2CCN(C(=O)[C@H](CCC(=O)O)n3cc(C(N)Cc4ccc(O)cc4)nn3)CC2)nc(N2CCN(C(=O)[C@H](CCC(=O)O)n3cc(C(N)Cc4ccc(O)cc4)nn3)CC2)n1 (stereo partly drawn)	JMJD2A Tudor inh 50.1µM, BAZ2B block 50.1µM, G9a block inconclusive
Cc1ccc(CN2CCNC(=O)C2CC(=O)O)cc1 (stereo not drawn)	G9a block 16µM
COc1ccc(S(=O)(=O)c2cnc3ccc(OC)cc3c2N2CCC3(CC2)OCCO3)cc1	none
O=[N+]([O-])c1ccc(Nc2ccccc2)c2nonc12	JMJD2A Tudor inh 56.2µM, HP1b binding inh inconclusive, BAZ2B block 39.8µM, G9a block 44.7µM
CCCSc1ncc(Cl)c(C(=O)Nc2sc3c(c2C(=O)OC)CCCC3)n1	none (no result: PI5P4K alpha inh, PLK1 PBD inh)
O=C(Nc1ccccc1)c1nc[nH]c1C(=O)N1CCN(c2ccccc2)CC1	none
Cc1cccc(OCC(O)CN2C(C)(C)CC(O)CC2(C)C)c1 (stereo not drawn)	PLK1 PBD inh 9.5µM
Cc1nn(C(C)C(=O)NC2CCCCC2)c(=O)c2c1sc1ccccc12 (stereo not drawn)	G9a block inconclusive (no result: PI5P4K alpha inh, PLK1 PBD inh)
Cc1cc(C)c(OCCCCN(C)Cc2ccccc2)c(C)c1	JMJD2A Tudor inh 7.1µM, HP1b binding inh inconclusive, BAZ2B block inconclusive, G9a block 1.3µM
O=C(/C=C/c1cccc(Oc2ccccc2)c1)N1CCOCC1	none
Cc1ccc(C)c(CN2C(=O)c3ccccc3S(=O)c3ccc(C(=O)N4CCN(c5cccc(Cl)c5)CC4)cc32)c1 (stereo not drawn)	BAZ2B block inconclusive (no result: PI5P4K alpha inh, PLK1 PBD inh)
Cc1ccc([N+](=O)[O-])c2c1C(N1CCCC1)C(C)(C)O2 (stereo not drawn)	BAZ2B block inconclusive, G9a block 11.2µM, PLK1 PBD inh inconclusive
CCC(C)(C)C1CCC2(CC1)NC(=S)N(c1ccccc1)N2 (stereo not drawn)	BAZ2B block inconclusive, G9a block 8.9µM
CCOC(=O)c1cc(C#N)c(SC)nc1C	none (no result: G9a block)
COc1ccc(/C=C(\NC(=O)c2ccc(C)cc2)C(=O)NCCCn2ccnc2)cc1	BAZ2B block 50µM
Cc1ccc(N2C(=O)CCSC23C(=O)N(Cc2ccccc2)c2ccccc23)cc1 (stereo not drawn)	none (no result: PI5P4K alpha inh, PLK1 PBD inh)
COc1ccc(O[C@H]2C=C[C@@H](c3ccccc3)O[C@@H]2COC(=O)CCC(C)=NO[C@@H]2O[C@H](COC(C)=O)[C@@H](OC(C)=O)[C@H](OC(C)=O)[C@H]2OC(C)=O)cc1	G9a block 50.1µM (no result: JMJD2A Tudor inh, HP1b binding inh, PI5P4K alpha inh, PLK1 PBD inh)
CCc1ccc(S(=O)(=O)/N=C2\C=C(Nc3cccc(C(=O)O)c3)C(=O)c3ccccc32)cc1	JMJD2A Tudor inh 17.8µM, HP1b binding inh inconclusive, BAZ2B block 10µM, G9a block 14.1µM, PLK1 PBD inh 37.7µM
CC1(C(=O)NS(=O)(=O)c2cccc(Cl)c2)CCN1C(=O)c1cccc2ccccc12 (stereo not drawn)	none (no result: JMJD2A Tudor inh, HP1b binding inh, BAZ2B block, G9a block)
Cc1nn(-c2ccc(N3CCCC3)nn2)c(C)c1CCC(=O)N1CCN(c2ccc(F)cc2)CC1	BAZ2B block inconclusive (no result: PI5P4K alpha inh, PLK1 PBD inh)
Cc1cc(NC(=O)c2ccc([N+](=O)[O-])cc2)no1	JMJD2A Tudor inh inconclusive, PLK1 PBD inh 21µM
CCOC(=O)C1=C(COC(=O)CCOc2cccc(C)c2)NC(=O)NC1C (stereo not drawn)	none
